The whole screen tested about 68,000 compounds, of which about 2,700 (4%) showed an effect of 50% or more. The entries come from a sample that favours strong results as a whole.
tested on: Plasmodium berghei; assay: Screen against P. berghei liver stage (PbLuc), transformed with Luciferase, at 2uM; assay type: functional, HepG2; settings: tested at 2 uM

| SMILES | INHIBITION [%] |
| --- | --- |
| CNC(=O)CN1C(=O)CCC12CCCN(Cc1ccccc1F)C2 (stereo not given) | -12.98 |
| Cc1nc(NCc2nncn2C2CC2)c2c(CC(C)C)csc2n1 | 36.86 |
| COc1cc(C(=O)NS(=O)(=O)c2cccc(C#N)c2)ccc1C | 23.92 |
| CCCNc1ncc(CN2CCC3(CC2)CNC(=O)C3)cn1 | 29.94 |
| CNc1cccc(C2CCCN(C(=O)c3cccnc3)C2)n1 (stereo not given) | -23.48 |
| CN(Cc1ncc(C(C)(C)C)o1)C1CCCN(c2cccnn2)C1 (stereo not given) | 51.21 |
| O=C(NC1CCN(c2cccc(OC(F)(F)F)c2)C1=O)C1CC1 (stereo not given) | -0.13 |
| O=C(Cc1csc(-c2ccco2)n1)N1CCSCC1 | 50.76 |
| CCc1nc(C)c(-c2nccn2CC2CCCCO2)[nH]1 (stereo not given) | 54.75 |
| COc1ncccc1CNC1CCc2c(ccc(=O)n2CC2CC2)C1 (stereo not given) | 24.04 |
| CCc1c(C)nc2cc(C3CCN(Cc4ccc(F)cc4)C3)nn2c1O (stereo not given) | 40.31 |
| Cn1cccc1C(=O)N1CCO[C@@H]2CN(Cc3ccco3)C[C@@H]2C1 | 35.64 |
| COC(=O)[C@@H]1Cc2ncn(C)c2CN1S(=O)(=O)c1cccs1 | 51.81 |
| Cc1c[nH]nc1C1CCN(S(=O)(=O)N(C)C)CC1 | 20.73 |
| COCCN1CCC(C(=O)N(C)CCOc2ccc(C)cc2Cl)C1 (stereo not given) | -23.16 |
| CCOc1ccc(S(=O)(=O)N(C)Cc2cnn(CC)c2)cc1 | -44.7 |
| COC1COC2(CCN(Cc3ccc4ccccc4n3)CC2)C1 (stereo not given) | -0.18 |
| COc1ncccc1CNC(=O)c1cc(F)cc(Br)c1 | 58.69 |
| O=C1CSC(c2ccc(Cl)cc2Cl)c2c(n(C3CCOCC3)[nH]c2=O)N1 (stereo not given) | 5.47 |
| Cc1n[nH]c(C)c1NC(=O)CN1CCc2c(nc(C3CC3)n2C)C1 | 47.57 |
| CN(C)CCOCC1CN(Cc2cccc(F)c2)Cc2nccn2C1 (stereo not given) | -0.23 |
| CN(C)CC(=O)N1CC[C@H]2OCC[C@@]2(COCC2CC2)C1 | 11.87 |
| Cn1ncnc1-c1ccnc(N2CCC(C(O)c3cccs3)CC2)n1 (stereo not given) | 39.98 |
| COCCCC(=O)NS(=O)(=O)c1ccc2c(c1)OCCCO2 | 54.85 |

| SMILES | INHIBITION [%] |
| --- | --- |
| Cc1noc(C)c1S(=O)(=O)N(CC(N)=O)CC(C)C | 23.08 |
| Cc1cc2n(n1)CCN(c1nc(N)nc3c1CCNCC3)C2 | 17.6 |
| CC(Cc1cn(CCc2nnn[nH]2)nn1)c1ccccc1 (stereo not given) | 29.41 |
| O=C(CCNc1ncccn1)NCc1csc(Br)c1 | 33.47 |
| O=C1N(Cc2cccnc2)C[C@H]2CN(S(=O)(=O)c3ccccc3)CCN12 | 40.83 |
| Cc1nc[nH]c1CNCc1cccnc1N(C)C1CCCCC1 | -15.91 |
| CCc1c(C)nn(CC(=O)NC(C)c2n[nH]c(C)n2)c1C (stereo not given) | 40.15 |
| N#Cc1cccc(CN2CCn3cc(Cn4cccn4)nc3C2)c1 | 21.42 |
| CNC(=O)CCN1CCCC1c1ccccc1Br (stereo not given) | 51.76 |
| CN1C(=O)CC(C(=O)O)C12CCN(c1ccc3cccc(Cl)c3n1)CC2 (stereo not given) | -1.78 |
| CCn1c(Cn2cncn2)nnc1C1CCN(CC2[C@H]3CNC[C@@H]23)CC1 (stereo not given in full) | -11.68 |
| Cc1cc(C(=O)N2CCCC(Cn3cc(C4CC4)nn3)C2)nc(C)n1 (stereo not given) | 15.27 |
| Brc1ccc(NCc2ccc(Cn3ccnc3)cc2)nc1 | 74.17 |
| COC(=O)[C@@H](Nc1nc(C2CCCC2)nc2c1cnn2C)[C@@H](C)O | 40.4 |
| CCCN1CCC(c2nc3ccc(NCc4cccnc4)cn3n2)CC1 | 1.42 |
| COCCN1C[C@H]2CN(C(=O)c3ccc4c(c3)OCO4)CCN2C1=O | -2.66 |
| Cc1ccc(C(=O)N2CCC(Oc3ccc(C)c(C)c3)CC2)c(=O)[nH]1 | -37.2 |
| Cc1nc(N2CCOCC2)nc2c1COCC21CCN(CC2CC2)C1 (stereo not given) | -27.12 |
| CC(=O)N1CCS(=O)(=O)[C@@H]2CCN(CC(C)C)CC[C@@H]21 | 60 |
| CC(C)C[C@@H](CO)n1cc(-c2cncnc2)nn1 | 26.99 |
| CCc1nc(C)c(CN2CCN(c3ncnc4scc(C)c34)CC2)[nH]1 | -33.43 |
| CC(C)CN1CCNC(=O)C12CCN(S(=O)(=O)c1ccc(F)cc1)CC2 | 55.66 |
| CN(C)c1cc(C(=O)N2CCCN(Cc3cscn3)CC2)ccn1 | 51.21 |
| CC(C)c1nc(CCn2cncn2)n(-c2ccc3c(c2)OCCO3)n1 | -39.01 |

| SMILES | INHIBITION [%] |
| --- | --- |
| CC(C)c1noc(CCC(=O)N2CCN(C)CC2c2ccccc2)n1 (stereo not given) | 57.59 |
| CN(Cc1cccnc1)C[C@@H]1OC[C@H]2CN(Cc3ccco3)CC[C@H]21 | 10.53 |
| O=C(NCC1CCS(=O)(=O)C1)c1ccco1 (stereo not given) | 69.48 |
| O=C(C1CC1)N1CCCC1C1CCN(Cc2ccccc2)CC1 (stereo not given) | 53.86 |
| CCn1c(CN(C)C)nnc1C1CCN(Cc2ccncc2)CC1 | 11.74 |
| CCOC(C)c1noc(CN(C)C(=O)C2C(C)(C)C2(C)C)n1 (stereo not given) | 20.14 |
| Cc1cnn(CCC(=O)N2CCN(C(=O)C(C)C)[C@@H]3CS(=O)(=O)C[C@@H]32)c1 | 34.52 |
| O=C1CCCN1CCN1CCC(c2ccn[nH]2)CC1 | 33.26 |
| Cc1nc(C)c(CN2CCC(N(C)Cc3nnc(C4CC4)o3)C2)s1 (stereo not given) | 37.9 |
| CC(C)c1noc(CS(=O)(=O)CC(=O)NCc2cccs2)n1 | 20.74 |
| COc1ncccc1CNC(=O)c1c[nH]c(=O)c(Br)c1 | 37.18 |
| Cc1ccc(N2C[C@H](C(=O)NCC3CC3)[C@@H]3CCO[C@@H]3C2)nn1 | -2.72 |
| COc1cc(C(=O)N(C)Cc2nccn2CC(F)(F)F)ccc1C | -5.68 |
| CCn1c(C)nnc1SCCNC(=O)c1cnc(C(C)(C)C)nc1O | 3.86 |
| CCCC1C=CCN1C(=O)c1cc(COc2ccc3c(c2)OCO3)[nH]n1 (stereo not given) | 5.15 |
| O=C([C@@H]1CCO[C@@H]2CCN(CC3CCOCC3)C[C@H]21)N1CCCO1 | -3.19 |
| CC(C)C(=O)NCC(=O)N(C)C1CCCN(CCc2ccccc2)C1 (stereo not given) | 15.44 |
| COc1cc(CN(C)C(=O)Cc2c(C)nn(C)c2C)ccc1OC(F)F | -51.9 |
| C=C(C)CN(Cc1cccc(O)c1)C1CCC(O)CC1 (stereo not given) | 6.55 |
| CN(C)CC(=O)NC1CC(C)(C)Cc2nc(C(C)(C)C)ncc21 (stereo not given) | 68.39 |
| CN(C)C1CCN(C(=O)c2cc(-c3ccn(C)n3)n3ccccc23)CC1 | -40.37 |
| CC(C)(C)c1nc(CN2CCCC2Cn2cncn2)no1 (stereo not given) | 45.83 |

— ChEMBL document CHEMBL4513216, “Probing the Open Global Health Chemical Diversity Library for Multistage-Active Starting Points for Next-Generation Antimalarials” (ACS Infect Dis, 2020)
